# Measured values as given in article PMC7862700, “An all-to-all approach to the identification of sequence-specific readers for epigenetic DNA modifications on cytosine”.
# What was measured:
# Experiment in all cases: DAPPL (digital affinity profiling via proximity ligation, sequencing); 10 mM Tris-HCl pH 7.5, 50 mM NaCl, 1 mM DTT, 4% glycerol, room temperature, 30 min; GST-TFs on glutathione beads, 16-mer random dsDNA library, 0.1% formaldehyde crosslink after washing; high values mean tight binding
# [1] = molecular target: T1, FLI1 (Homo sapiens, UniProt Q01543 1-452); settings: protein: recombinant; tags: N-terminal GST; dsDNA, one strand shown
# T1 sequence: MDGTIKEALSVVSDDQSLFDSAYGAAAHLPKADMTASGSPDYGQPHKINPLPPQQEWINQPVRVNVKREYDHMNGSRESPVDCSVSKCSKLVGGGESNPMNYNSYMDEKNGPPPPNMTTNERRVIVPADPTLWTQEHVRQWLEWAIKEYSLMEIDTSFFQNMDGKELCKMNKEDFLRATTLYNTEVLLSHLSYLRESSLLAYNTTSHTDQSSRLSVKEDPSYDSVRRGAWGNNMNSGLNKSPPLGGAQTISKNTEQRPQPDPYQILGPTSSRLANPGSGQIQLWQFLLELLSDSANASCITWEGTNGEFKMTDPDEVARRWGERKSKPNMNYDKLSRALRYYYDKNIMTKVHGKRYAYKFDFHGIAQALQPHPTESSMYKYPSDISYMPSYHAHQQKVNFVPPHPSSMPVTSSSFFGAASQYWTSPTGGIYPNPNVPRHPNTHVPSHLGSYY
# Procedure, shortened: (§1)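 The binding signal reported is, for every hexamer, its read frequency for a factor over its read frequency for the tag-only sample. Reads came from pools of yeast-expressed, GST-fused human transcription factors on glutathione beads, barcoded with DNA and mixed with that sample, which were incubated with 200 nmole of a random double-stranded 16-mer DNA library in Tris/NaCl/DTT/glycerol buffer at room temperature for 30 min. After washing, the pools were crosslinked with 0.1% formaldehyde, proximity-ligated with BsaI/T4 ligase for 1 h at 37 °C, PCR-amplified and sequenced on an Illumina NextSeq500.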
# [2] = molecular target: T2, ELK1 (Homo sapiens, UniProt P19419 1-428); settings: protein: recombinant; tags: N-terminal GST; dsDNA, one strand shown
# T2 sequence: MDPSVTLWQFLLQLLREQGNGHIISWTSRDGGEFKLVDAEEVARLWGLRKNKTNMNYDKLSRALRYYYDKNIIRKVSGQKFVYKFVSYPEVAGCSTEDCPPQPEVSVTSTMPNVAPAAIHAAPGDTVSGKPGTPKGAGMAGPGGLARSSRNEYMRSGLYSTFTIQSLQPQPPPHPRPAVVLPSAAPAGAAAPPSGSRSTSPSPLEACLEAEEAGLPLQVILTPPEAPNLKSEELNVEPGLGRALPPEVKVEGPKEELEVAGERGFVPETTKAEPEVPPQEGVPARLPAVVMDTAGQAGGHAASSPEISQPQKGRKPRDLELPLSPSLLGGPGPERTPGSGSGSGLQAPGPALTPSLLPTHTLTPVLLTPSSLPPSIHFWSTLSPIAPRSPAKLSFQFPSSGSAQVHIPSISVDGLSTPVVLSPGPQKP
# Procedure, shortened: as §1
# [3] = molecular target: T3, GABPA (Homo sapiens, UniProt Q06546 1-454); settings: protein: recombinant; tags: N-terminal GST; dsDNA, one strand shown
# T3 sequence: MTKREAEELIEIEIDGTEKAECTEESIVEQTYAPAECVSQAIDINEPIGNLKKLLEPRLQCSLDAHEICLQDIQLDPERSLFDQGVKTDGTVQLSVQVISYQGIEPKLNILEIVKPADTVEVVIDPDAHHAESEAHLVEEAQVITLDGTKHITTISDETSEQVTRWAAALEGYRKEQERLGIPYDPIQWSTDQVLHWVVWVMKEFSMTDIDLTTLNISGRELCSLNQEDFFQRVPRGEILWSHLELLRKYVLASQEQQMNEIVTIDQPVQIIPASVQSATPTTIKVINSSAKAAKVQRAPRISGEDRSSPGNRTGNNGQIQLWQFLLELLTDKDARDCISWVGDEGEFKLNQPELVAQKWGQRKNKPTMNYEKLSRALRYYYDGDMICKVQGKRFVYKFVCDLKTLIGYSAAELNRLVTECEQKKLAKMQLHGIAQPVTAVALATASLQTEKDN
# Procedure, shortened: as §1
# [4] = molecular target: T4, ERG (Homo sapiens, UniProt P11308 1-479); settings: protein: recombinant; tags: N-terminal GST; dsDNA, one strand shown
# T4 sequence: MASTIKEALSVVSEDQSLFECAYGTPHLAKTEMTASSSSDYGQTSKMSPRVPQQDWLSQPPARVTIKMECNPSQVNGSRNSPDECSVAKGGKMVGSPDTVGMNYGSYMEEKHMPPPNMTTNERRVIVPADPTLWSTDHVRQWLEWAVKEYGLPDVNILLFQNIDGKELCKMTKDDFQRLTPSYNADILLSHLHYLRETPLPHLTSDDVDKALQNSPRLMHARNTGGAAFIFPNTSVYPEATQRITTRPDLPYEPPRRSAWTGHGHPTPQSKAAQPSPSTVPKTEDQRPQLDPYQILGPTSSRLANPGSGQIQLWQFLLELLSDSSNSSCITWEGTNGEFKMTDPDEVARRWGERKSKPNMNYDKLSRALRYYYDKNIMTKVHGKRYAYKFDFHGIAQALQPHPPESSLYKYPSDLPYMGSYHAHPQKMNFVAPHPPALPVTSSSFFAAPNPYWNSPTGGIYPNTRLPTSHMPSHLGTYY
# Procedure, shortened: as §1
# [5] = molecular target: ELF1 (Homo sapiens, UniProt P32519 1-619); settings: protein: recombinant; tags: N-terminal GST; dsDNA, one strand shown
# Procedure, shortened: as §1
# [6] = molecular target: T5, EHF (Homo sapiens, UniProt Q9NZC4 1-300); settings: protein: recombinant; tags: N-terminal GST; dsDNA, one strand shown
# T5 sequence: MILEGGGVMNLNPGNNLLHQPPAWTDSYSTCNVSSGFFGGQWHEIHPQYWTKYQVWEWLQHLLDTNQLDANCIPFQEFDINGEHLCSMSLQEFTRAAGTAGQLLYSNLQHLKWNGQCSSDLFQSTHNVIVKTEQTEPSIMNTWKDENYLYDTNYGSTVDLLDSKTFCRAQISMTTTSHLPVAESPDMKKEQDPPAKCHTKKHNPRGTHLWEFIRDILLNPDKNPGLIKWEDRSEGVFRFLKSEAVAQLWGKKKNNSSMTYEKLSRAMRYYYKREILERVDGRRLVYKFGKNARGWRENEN
# Procedure, shortened: as §1
# [7] = molecular target: SPI1 (Homo sapiens, UniProt P17947 1-270); settings: protein: recombinant; tags: N-terminal GST; dsDNA, one strand shown
# Procedure, shortened: as §1
# [8] = molecular target: SPIB (Homo sapiens, UniProt Q01892 1-262); settings: protein: recombinant; tags: N-terminal GST; dsDNA, one strand shown
# Procedure, shortened: as §1
# [9] = molecular target: T6, ELK3 (Homo sapiens, UniProt P41970 1-407); settings: protein: recombinant; tags: N-terminal GST; dsDNA, one strand shown
# T6 sequence: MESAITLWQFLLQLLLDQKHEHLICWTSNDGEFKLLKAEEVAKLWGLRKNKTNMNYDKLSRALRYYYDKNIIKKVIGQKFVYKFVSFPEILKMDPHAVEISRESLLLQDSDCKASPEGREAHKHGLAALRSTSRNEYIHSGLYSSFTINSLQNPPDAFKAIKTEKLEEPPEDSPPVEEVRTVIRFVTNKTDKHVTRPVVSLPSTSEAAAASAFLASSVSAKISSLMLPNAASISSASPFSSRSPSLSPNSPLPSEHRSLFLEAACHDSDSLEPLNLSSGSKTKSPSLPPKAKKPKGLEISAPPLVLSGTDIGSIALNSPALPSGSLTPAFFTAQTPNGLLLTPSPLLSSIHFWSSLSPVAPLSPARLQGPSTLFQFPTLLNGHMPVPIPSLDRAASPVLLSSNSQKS
# Procedure, shortened: as §1
# [10] = molecular target: T7, FEV (Homo sapiens, UniProt Q99581 1-238); settings: protein: recombinant; tags: N-terminal GST; dsDNA, one strand shown
# T7 sequence: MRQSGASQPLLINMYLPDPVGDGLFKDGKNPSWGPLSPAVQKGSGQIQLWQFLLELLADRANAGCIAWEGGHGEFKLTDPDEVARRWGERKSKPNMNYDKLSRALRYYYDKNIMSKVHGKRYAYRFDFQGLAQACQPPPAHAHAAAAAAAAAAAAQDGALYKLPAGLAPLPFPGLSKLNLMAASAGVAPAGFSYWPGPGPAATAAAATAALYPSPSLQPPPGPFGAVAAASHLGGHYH
# Procedure, shortened: as §1
# [11] = molecular target: ETV5 (Homo sapiens, UniProt P41161 1-510); settings: protein: recombinant; tags: N-terminal GST; dsDNA, one strand shown
# Procedure, shortened: as §1
# [12] = molecular target: HSF1 (Homo sapiens, UniProt Q00613 1-529); settings: protein: recombinant; tags: N-terminal GST; chain copies: 3; dsDNA, one strand shown
# Procedure, shortened: as §1
# [13] = molecular target: T8, SPIC (Homo sapiens, UniProt Q8N5J4 1-248); settings: protein: recombinant; tags: N-terminal GST; dsDNA, one strand shown
# T8 sequence: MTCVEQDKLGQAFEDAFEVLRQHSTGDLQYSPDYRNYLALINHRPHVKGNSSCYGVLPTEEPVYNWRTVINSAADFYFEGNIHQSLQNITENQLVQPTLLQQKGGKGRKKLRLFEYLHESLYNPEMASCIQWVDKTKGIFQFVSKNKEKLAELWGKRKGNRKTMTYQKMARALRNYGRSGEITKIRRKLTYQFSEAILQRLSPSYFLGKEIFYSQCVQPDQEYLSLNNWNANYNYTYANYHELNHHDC
# Procedure, shortened: as §1
# [14] = molecular target: ELF4 (Homo sapiens, UniProt Q99607 1-663); settings: protein: recombinant; tags: N-terminal GST; dsDNA, one strand shown
# Procedure, shortened: as §1
# [15] = molecular target: T9, ELK4 (Homo sapiens, UniProt P28324-2 1-405); settings: protein: recombinant; tags: N-terminal GST; dsDNA, one strand shown
# T9 sequence: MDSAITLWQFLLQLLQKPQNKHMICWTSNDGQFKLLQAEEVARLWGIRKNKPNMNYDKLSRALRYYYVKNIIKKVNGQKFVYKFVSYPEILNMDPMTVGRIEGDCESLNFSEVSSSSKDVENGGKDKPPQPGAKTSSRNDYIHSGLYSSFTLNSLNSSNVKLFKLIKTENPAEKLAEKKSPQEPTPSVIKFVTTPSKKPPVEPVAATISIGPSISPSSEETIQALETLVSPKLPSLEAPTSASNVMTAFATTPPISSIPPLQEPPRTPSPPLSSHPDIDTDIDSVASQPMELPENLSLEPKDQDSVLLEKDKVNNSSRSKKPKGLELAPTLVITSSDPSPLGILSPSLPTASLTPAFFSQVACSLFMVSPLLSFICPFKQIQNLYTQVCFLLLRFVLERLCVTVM
# Procedure, shortened: as §1
# [16] = molecular target: T10, ETV2 (Homo sapiens, UniProt O00321 1-342); settings: protein: recombinant; tags: N-terminal GST; dsDNA, one strand shown
# T10 sequence: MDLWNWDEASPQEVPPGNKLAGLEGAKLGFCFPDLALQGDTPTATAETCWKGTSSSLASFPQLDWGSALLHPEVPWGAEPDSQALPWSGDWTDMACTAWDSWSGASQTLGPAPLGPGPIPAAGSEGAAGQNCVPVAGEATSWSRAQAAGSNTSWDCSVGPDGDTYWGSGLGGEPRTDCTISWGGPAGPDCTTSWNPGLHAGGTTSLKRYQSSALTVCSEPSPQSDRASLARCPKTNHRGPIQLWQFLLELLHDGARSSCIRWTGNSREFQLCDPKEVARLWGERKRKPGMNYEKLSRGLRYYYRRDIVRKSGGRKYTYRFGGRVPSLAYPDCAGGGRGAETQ
# Procedure, shortened: as §1
# [17] = molecular target: T11, ELF3 (Homo sapiens, UniProt P78545 1-371); settings: protein: recombinant; tags: N-terminal GST; dsDNA, one strand shown
# T11 sequence: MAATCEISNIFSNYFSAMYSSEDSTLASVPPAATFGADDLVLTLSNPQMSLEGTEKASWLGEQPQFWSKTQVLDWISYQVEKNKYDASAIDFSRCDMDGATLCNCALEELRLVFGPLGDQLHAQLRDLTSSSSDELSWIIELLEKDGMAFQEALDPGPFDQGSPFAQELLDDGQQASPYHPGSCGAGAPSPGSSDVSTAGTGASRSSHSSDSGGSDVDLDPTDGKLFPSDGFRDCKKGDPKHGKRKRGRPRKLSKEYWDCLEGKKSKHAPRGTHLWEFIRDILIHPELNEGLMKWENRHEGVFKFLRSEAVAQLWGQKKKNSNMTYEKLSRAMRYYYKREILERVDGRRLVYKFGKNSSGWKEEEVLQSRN
# Procedure, shortened: as §1
# [18] = molecular target: CRX (Homo sapiens, UniProt O43186 1-299); settings: protein: recombinant; tags: N-terminal GST; dsDNA, one strand shown
# Procedure, shortened: as §1
# [19] = molecular target: ETV1 (Homo sapiens, UniProt P50549 1-477); settings: protein: recombinant; tags: N-terminal GST; dsDNA, one strand shown
# Procedure, shortened: as §1
# Chain of ETV5 (P41161 whole entry): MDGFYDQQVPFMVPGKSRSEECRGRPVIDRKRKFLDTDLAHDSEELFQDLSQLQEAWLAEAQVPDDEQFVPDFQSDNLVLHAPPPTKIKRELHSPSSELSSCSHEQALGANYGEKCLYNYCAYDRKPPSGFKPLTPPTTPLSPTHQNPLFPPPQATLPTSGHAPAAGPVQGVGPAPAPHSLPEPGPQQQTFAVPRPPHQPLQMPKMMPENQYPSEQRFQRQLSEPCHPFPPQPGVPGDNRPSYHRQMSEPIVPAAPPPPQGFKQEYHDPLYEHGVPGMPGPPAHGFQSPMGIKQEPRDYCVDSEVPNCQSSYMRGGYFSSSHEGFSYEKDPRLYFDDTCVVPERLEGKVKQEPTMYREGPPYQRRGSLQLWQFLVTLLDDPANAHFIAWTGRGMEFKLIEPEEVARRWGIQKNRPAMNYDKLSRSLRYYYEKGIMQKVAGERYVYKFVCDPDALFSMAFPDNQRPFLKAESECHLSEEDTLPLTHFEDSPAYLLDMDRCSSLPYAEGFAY
# Chain of ETV1 (P50549 whole entry): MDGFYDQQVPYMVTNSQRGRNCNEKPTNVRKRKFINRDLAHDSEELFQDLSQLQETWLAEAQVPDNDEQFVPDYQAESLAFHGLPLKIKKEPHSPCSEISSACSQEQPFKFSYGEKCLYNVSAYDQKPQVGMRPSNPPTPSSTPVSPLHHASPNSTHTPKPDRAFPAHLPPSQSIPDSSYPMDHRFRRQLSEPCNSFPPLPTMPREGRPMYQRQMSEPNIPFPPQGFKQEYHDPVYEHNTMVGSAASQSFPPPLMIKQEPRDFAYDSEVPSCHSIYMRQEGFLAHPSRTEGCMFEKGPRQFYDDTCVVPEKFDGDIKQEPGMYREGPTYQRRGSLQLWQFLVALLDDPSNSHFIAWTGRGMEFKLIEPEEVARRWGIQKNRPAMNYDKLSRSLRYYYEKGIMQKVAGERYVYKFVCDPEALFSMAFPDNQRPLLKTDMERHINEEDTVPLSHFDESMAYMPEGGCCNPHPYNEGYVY
# Chain of CRX (O43186 whole entry): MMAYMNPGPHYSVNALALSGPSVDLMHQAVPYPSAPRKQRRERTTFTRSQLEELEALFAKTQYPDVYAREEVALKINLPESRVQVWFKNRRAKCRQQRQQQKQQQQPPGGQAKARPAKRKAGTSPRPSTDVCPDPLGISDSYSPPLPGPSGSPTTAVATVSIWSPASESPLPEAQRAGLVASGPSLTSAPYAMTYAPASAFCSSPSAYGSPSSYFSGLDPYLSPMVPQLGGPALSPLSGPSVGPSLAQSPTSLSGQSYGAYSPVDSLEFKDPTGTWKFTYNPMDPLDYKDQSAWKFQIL
# Chain of ELF4 (Q99607 whole entry): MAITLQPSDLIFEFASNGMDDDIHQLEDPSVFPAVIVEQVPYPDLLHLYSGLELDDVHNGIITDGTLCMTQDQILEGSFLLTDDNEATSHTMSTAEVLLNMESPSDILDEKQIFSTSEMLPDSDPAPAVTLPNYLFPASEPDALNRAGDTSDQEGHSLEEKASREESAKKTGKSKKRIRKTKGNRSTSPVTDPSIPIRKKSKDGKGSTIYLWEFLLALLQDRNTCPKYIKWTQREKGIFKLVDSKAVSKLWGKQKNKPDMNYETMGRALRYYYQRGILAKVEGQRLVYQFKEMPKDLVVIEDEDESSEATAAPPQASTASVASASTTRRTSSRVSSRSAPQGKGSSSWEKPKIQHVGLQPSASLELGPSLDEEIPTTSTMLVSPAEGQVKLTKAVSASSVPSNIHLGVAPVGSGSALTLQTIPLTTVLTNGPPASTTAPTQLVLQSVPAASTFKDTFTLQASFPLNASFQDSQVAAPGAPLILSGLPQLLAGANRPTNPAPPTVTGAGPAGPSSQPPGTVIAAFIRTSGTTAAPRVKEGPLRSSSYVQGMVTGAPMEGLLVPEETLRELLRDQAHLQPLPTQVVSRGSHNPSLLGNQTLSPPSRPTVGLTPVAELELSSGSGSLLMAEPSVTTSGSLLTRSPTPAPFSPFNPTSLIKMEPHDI
# Chain of HSF1 (Q00613 whole entry): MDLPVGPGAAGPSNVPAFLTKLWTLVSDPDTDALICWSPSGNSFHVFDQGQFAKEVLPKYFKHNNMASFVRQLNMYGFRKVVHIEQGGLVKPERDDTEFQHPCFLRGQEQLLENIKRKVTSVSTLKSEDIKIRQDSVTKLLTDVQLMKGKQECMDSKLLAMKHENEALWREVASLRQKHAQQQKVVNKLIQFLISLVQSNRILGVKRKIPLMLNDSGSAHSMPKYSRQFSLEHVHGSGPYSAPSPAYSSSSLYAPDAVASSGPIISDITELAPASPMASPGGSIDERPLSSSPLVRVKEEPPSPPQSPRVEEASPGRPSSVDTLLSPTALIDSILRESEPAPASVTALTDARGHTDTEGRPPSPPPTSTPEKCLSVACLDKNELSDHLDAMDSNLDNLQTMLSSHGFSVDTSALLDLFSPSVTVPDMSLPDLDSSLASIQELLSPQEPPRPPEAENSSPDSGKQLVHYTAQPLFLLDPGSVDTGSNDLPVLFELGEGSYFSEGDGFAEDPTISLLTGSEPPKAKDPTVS
# Chain of ELF1 (P32519 whole entry): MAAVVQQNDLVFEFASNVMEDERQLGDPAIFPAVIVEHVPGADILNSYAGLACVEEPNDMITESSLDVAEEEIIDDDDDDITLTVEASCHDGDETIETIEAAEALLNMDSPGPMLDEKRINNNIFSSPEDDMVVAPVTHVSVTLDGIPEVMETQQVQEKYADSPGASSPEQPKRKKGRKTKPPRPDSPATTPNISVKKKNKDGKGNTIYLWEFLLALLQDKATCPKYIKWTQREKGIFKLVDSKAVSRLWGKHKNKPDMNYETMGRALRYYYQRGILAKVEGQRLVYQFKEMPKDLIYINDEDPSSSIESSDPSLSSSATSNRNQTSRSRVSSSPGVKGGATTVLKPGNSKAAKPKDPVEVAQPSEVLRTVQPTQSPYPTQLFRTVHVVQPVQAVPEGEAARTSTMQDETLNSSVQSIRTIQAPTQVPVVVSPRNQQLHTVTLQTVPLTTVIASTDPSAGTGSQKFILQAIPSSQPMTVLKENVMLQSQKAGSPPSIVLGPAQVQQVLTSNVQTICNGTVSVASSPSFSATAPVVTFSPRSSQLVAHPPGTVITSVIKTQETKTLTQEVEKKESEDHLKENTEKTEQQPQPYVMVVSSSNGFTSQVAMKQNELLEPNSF
# Chain of SPIB (Q01892 whole entry): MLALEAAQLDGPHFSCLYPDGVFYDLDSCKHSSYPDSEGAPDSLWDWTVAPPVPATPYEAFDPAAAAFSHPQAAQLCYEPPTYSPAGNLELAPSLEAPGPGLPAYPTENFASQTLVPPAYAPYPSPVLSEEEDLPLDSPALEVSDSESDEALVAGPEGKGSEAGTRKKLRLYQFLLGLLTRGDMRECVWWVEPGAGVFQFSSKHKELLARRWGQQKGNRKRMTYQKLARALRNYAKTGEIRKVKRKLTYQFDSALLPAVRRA
sequence,measurement,setting,value
TATGAA,binding signal,[1],"1.18 fold enrichment (6-mer frequency, TF over GST control)"
same,binding signal,[2],"1.17 fold enrichment (6-mer frequency, TF over GST control)"
same,binding signal,[3],"1.21 fold enrichment (6-mer frequency, TF over GST control)"
same,binding signal,[4],"1.14 fold enrichment (6-mer frequency, TF over GST control)"
same,binding signal,[5],"1.18 fold enrichment (6-mer frequency, TF over GST control)"
same,binding signal,[6],"1.12 fold enrichment (6-mer frequency, TF over GST control)"
same,binding signal,[7],"1.19 fold enrichment (6-mer frequency, TF over GST control)"
same,binding signal,[8],"1.17 fold enrichment (6-mer frequency, TF over GST control)"
same,binding signal,[9],"1.16 fold enrichment (6-mer frequency, TF over GST control)"
same,binding signal,[10],"1.14 fold enrichment (6-mer frequency, TF over GST control)"
same,binding signal,[11],"1.12 fold enrichment (6-mer frequency, TF over GST control)"
same,binding signal,[12],"1.21 fold enrichment (6-mer frequency, TF over GST control)"
same,binding signal,[13],"1.4 fold enrichment (6-mer frequency, TF over GST control)"
same,binding signal,[14],"1.26 fold enrichment (6-mer frequency, TF over GST control)"
same,binding signal,[15],"1.13 fold enrichment (6-mer frequency, TF over GST control)"
same,binding signal,[16],"1.17 fold enrichment (6-mer frequency, TF over GST control)"
same,binding signal,[17],"1.29 fold enrichment (6-mer frequency, TF over GST control)"
same,binding signal,[18],"1.25 fold enrichment (6-mer frequency, TF over GST control)"
same,binding signal,[19],"1.14 fold enrichment (6-mer frequency, TF over GST control)"
